In PubChem BioAssay (NCI):
This is part of a sample that, as a whole, favours compounds with a hit. Of some 83,000 tested, about 20% had one in any assay.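 Testing used 96-well plates and a 48-hour single-concentration exposure. Example: -40 means 40% of the starting cells died.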 Calls of active or inactive are those of the source. The calls were made as follows: active = growth percent below 10; inactive = the rest.

Each compound was assayed on MDA-MB-468 breast (assay: NCI-60 one-dose screen, 48 h (100 = growth as untreated, 0 = no growth, -100 = all killed)). Conditions: 10 µM unless noted.

Compound | growth
COc1nc2c(c(=O)[nH]1)C(c1ccc(Oc3ccnc4cc(Cl)ccc34)c(OC)c1)C=C(c1cc(OC)c(OC)c(OC)c1)N2 (stereo not given) | 92.1% (inactive)
CCn1c(SC)nnc1-c1cc2c([nH]c3ccccc32)c(-c2cccc(O)c2)n1 | -12.6% (active)
CC1(COc2ccc3ncc(C#Cc4cncc(C(=O)Nc5cc(C(C)(C)C)on5)c4)n3n2)COC1 | 85% (inactive)
ClC1C2CC(c3ccccc32)C1Cl (stereo not given) | 104% (inactive)
Cc1ccc(Cn2c(-c3cccs3)nc3ccccc32)cc1 | 67.5% (inactive)
NC(=O)c1ccc[n+](Cc2ccccc2)c1 | 98.4% (inactive)
CN1CCN(CCCOc2ccc3nc(Nc4ccc(C(F)(F)F)c(Cl)c4)ccc3c2)CC1 | 30% (inactive)
CCOC(=O)C1=C(C)NC(=O)NC1c1c(Cl)n(CCCl)c2ccccc12 (stereo not given) | 97.2% (inactive)
O=C(Nc1ccc(-n2cc(-c3ccncc3)c(-c3ccc(O)c(Cl)c3)n2)cc1)c1ccc(Cl)c(C(F)(F)F)c1 | 27.5% (inactive)
Clc1ccc2c(NCCCN3CCOCC3)c3oc4ccc(Cl)cc4c3nc2c1 | 44.2% (inactive)
CC(O)C(F)(F)C(F)(F)C(F)(F)F (stereo not given) | 96.4% (inactive)
Cc1ccc(NCCNCC(C)(C)O)c2c(=O)c3ccc(Cl)cc3sc12 | -28.9% (active)
CC(=O)c1cc2c(c(O)c1C)C(=O)C(=O)c1c(O)cccc1-2 | -58% (active)
CC(=O)Nc1nc(C)c(C(=O)NNC=O)s1 | 116% (inactive)
N#Cc1c(N)[nH]c(S)c1C#N | 103% (inactive)
CCOC(=O)c1cc(C(=O)c2ccc(OC)c(OC)c2)n2ccc(/C=C/c3cc[n+](CC(=O)c4ccc(OC)c(OC)c4)cc3)cc12 | 71.9% (inactive)
N#Cc1c(Nc2ccc(F)cc2)n[nH]c1-c1cccs1 | 98.4% (inactive)
O=C(O)c1ccccc1Oc1cc(-c2ccco2)nc(OCCBr)n1 | 119% (inactive)
CCOC(=O)c1c(-c2ccc(Cl)cc2)c(C#N)c2c(C#N)c(N)nn2c1N | 33.6% (inactive)
CCOC(=O)c1c(Nc2ccccc2)nn2c(-c3cccs3)ccnc12 | 73.3% (inactive)

Compound | growth
N#CCCOc1ccccc1 | 114% (inactive)
O=S(=O)(O)CC(O)CN1CCN(CCO)CC1 (stereo not given) | 105% (inactive)
CS(=O)(=O)c1ccc(-n2cc(/C=C/C(=O)c3ccc(NC(=O)CO[N+](=O)[O-])cc3)c(-c3ccc(Cl)cc3)n2)cc1 | 94.1% (inactive)
CC(=O)c1cc2c(cc1F)C(C)(C)CCC2(C)C | 101% (inactive)
c1ccc(CCNc2ncnc3[nH]ncc23)cc1 | 70.9% (inactive)
CC(C)C1=NOC(=O)C1=Cc1cn(-c2ccccc2)nc1-c1ccccc1 | 97.2% (inactive)
CCCCN(CCCC)CCC(C)(O)c1cc2ccccc2c2ccccc12 (stereo not given) | 107% (inactive)
Fc1ccc(Nc2nc(Nc3ccc(-c4nc5ccccc5[nH]4)cc3)c3cn[nH]c3n2)cc1 | -22.1% (active)
Oc1ccc(Cc2ccc(O)c(C3CC(c4ccc(Cl)cc4)=NN3)c2)cc1C1CC(c2ccc(Cl)cc2)=NN1 (stereo not given) | 23.3% (inactive)
Clc1ccc(-c2nc(C(Cl)Cl)nc3cc(-c4ccccc4)nn23)cc1 | -33.8% (active)
COc1cnc2c(c1)C(=O)c1c-2n(CCCNC(C)C)c(=O)c2cc([N+](=O)[O-])ccc12 | -55.8% (active)
Cc1nc2ccccc2c(/C=C/c2ccc(Cl)cc2)c1C(=O)/C=C/c1ccc(F)cc1 | -16.5% (active)
O=[N+]([O-])c1c(O)c(Cl)cc(Cl)c1Cl | 91.2% (inactive)
CC(C)CCSC1=CC(=O)c2ccccc2C1=O | -84.1% (active)
CN1CCN(Cc2ccc(NC(=O)c3cncc(C#Cc4cnc5ccc(O[C@@H]6CCOC6)nn45)c3)cc2C(F)(F)F)CC1 | -72.6% (active)
O=c1cc(NC2CCN(CCCc3ccccc3)CC2)c2cc(Cl)ccc2o1 | -13.1% (active)
O=C(NNc1nc2cc(F)ccc2n2cccc12)c1ccncn1 | -15.2% (active)
O=C(Nc1cccc(-n2cc(-c3ccncc3)c(-c3ccc(O)c(Cl)c3)n2)c1)c1cc(C(F)(F)F)cc(C(F)(F)F)c1 | 61.6% (inactive)
O=C(N/N=C(\CS(=O)(=O)c1ccccc1)c1cc2cc(Br)ccc2oc1=O)c1ccccc1 | 109% (inactive)
Cc1sc2nc(NCCc3c[nH]c4ccc(Cl)cc34)[nH]c(=O)c2c1C | 4.19% (active)
